# Source: PubChem BioAssay (NCATS)
# Values joined by “and” are separate entries in the source; they are usually repeats but may differ in a detail not shown here. Equal entries are not always repeated. A number with no mark means an inactive call. Records with an inconclusive call do not appear. Entries that show only a call come without a potency. Active and inactive are the calls of the source. Unless noted, the call rests on the fitted dose curve; in most records, active means well fitted curve in the direction sought with a large enough effect; inconclusive means small, poorly fitted or top-dose-only effect, or another doubt; inactive means no such curve, though single readings can be large; an effect the other way counts as inactive or inconclusive.
# Tests used:
# [1] = biological target: DNA dC->dU-editing enzyme APOBEC-3G (Homo sapiens) (UniProt Q9HC16); test: qHTS for inhibitors of Vif-A3G interactions: Validation (AID 588379)
# Procedure, shortened: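 Yellow fluorescence (Ex 488, Em 500-530) of Vif-coexpressing HeLa A3G-eYFP cells, scanned by Acumen cytometer, reports blocked A3G degradation. Cells plated at 700/well overnight at 37 deg C before compound addition, then a further overnight compound incubation at 37 deg C.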
# [2] = biological target: Rap guanine nucleotide exchange factor 3 (Homo sapiens) (UniProt O95398); test: Confirmatory qHTS for agonist of cAMP-regulated guanine nucleotide exchange factor 3 (EPAC1) (AID 1645881); further: nearly all actives have a fitted effect of over 75% in size; further: potency means the concentration at half of the fitted maximal effect;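 on activation: EPAC1 catalysed release of BODIPY-GDP from Rap1B seen as fluorescence loss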
# 7G8 = test: qHTS profiling for inhibitors of Plasmodium falciparum proliferation (AID 504749); further: nearly all actives have a fitted effect of over 60% in size; settings: P. falciparum in erythrocytes, SYBR Green DNA, 72 h; series mostly up to 12.8 µM
# Procedure, shortened: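 SYBR Green fluorescence (ex 485 nm, em 535 nm) reports parasite DNA after 72 h compound exposure of infected red cells at 0.3% parasitemia, 2.5% hematocrit; signal normalized to 0.29 uM artemisinin and vehicle wells.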
# [3] = biological target: Pyruvate kinase PKM (Homo sapiens) (UniProt P14618); test: qHTS Assay for Activators of Human Muscle Pyruvate Kinase (AID 954; active means well fitted curve in the direction sought with a large enough effect, not every such curve was filed as active)
# Procedure, shortened: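 Compound pinned into substrate mix (0.5 mM PEP, 0.1 mM ADP), then 0.1 nM PKM2 added; 1 h, RT. Stop/detection luciferase reagent added, luminescence read. Normalized to no-inhibition and no-enzyme or reference-inhibitor controls.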
# [4] = biological target: Alpha-galactosidase (Coffea arabica) (UniProt Q42656); test: Counterscreen for Glucocerebrosidase Inhibitors: qHTS Assay for Coffee Bean alpha-Galactosidase at pH 4.5 (AID 957)
# Procedure, shortened: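 Quantitative HTS of compounds (0.7 nM to 77 uM) against coffee bean alpha-galactosidase at pH 4.5, measuring 4-methylumbelliferone fluorescence released from 80 uM substrate.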
# [5] = biological target: Alpha-galactosidase A (Homo sapiens) (UniProt P06280); test: Counterscreen for Glucocerebrosidase Inhibitors: qHTS Assay for Human alpha-Galactosidase at pH 4.5 (AID 992)
# Procedure, shortened: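 Steps: enzyme (2 nM final), then compound across 0.7 nM to 77 uM, then 80 uM fluorogenic galactopyranoside substrate; incubate 20 min at room temperature; quench at pH 10; measure fluorescence at 365/440 nm.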
# [6] = biological target: alpha-glucosidase (Oryza sativa, rice) (UniProt Q653V4); test: Counterscreen for Glucocerebrosidase Inhibitors: qHTS Assay for Rice alpha-Glucosidase at pH 5.0 (AID 997)
# Procedure, shortened: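 Endpoint fluorogenic assay at pH 5.0: compounds (0.7 nM to 77 uM) titrated against 4 nM rice enzyme and 400 uM 4-MU-alpha-glucoside for 20 min at room temperature; NaOH/glycine stop, read ex 365/em 440 nm, Hill-fitted AC50.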
# [7] = biological target: Alpha-galactosidase (Coffea arabica) (UniProt Q42656); test: Counterscreen for Glucocerebrosidase Inhibitors: qHTS Assay for Coffee Bean alpha-Galactosidase at pH 5.9 (AID 998)
# Procedure, shortened: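 Enzyme 2 nM + cpd (0.7 nM–77 uM titration) + 4-MU-alpha-Gal 80 uM, pH 5.9 citrate/Tween-20, RT 20 min, NaOH/glycine stop pH 10, fluor 365/440. Normalized to no-enzyme and full-activity controls; Hill-fit AC50.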
# [8] = qHTS Assay for Modulators of Human Peripheral Myelin Protein 22 (PMP22) Expression/Activity (AID 1967; active means well fitted curve in the direction sought with a large enough effect in the signal ratio; the % refers to the signal ratio)
# Procedure, shortened: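 Readout is the corrected green/red luminescence ratio after 24 h compound exposure, normalised to untreated cells (0%). Engineered MSC80 mouse Schwann cells express green luciferase from the mouse Pmp22 promoter and red luciferase from EF-alpha as internal control.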
# [9] = Cell Viability - LYMP2-001 (AID 921); further: nearly all actives have a fitted effect of over 70% in size; further: potency means the concentration at half of the fitted maximal effect
# Procedure, shortened: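 Cellular ATP loss read by luciferase luminescence after 24 h compound exposure at 37 C in complete medium. LYMP2-001 lymphoblastoid cells, 2500/well; qHTS concentration-response data fitted with Hill equation for AC50.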
# [10] = biological target: Peroxisome proliferator-activated receptor gamma (Homo sapiens) (UniProt P37231); test: qHTS assay for small molecule agonists of peroxisome proliferator-activated receptor gamma signaling (AID 588536; active means well fitted curve in the direction sought with a large enough effect in the signal ratio, with a control signal flat, not every such curve was filed as active; the % refers to the signal ratio)
# Procedure, shortened: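 Cells were plated and held 6–6.5 h at 37 C, then compounds were added as a titration series. After a further 16 h, CCF4 dye was loaded for 2 h at room temperature and emission at 460/530 nm recorded.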
# [11] = biological target: Peroxisome proliferator-activated receptor gamma (Homo sapiens) (UniProt P37231); test: qHTS assay for small molecule antagonists of peroxisome proliferator-activated receptor gamma signaling (AID 588537; active means well fitted inhibition curve with a large enough effect in the signal ratio, with a control signal flat, not every such curve was filed as active; the % refers to the signal ratio;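 further: reporter cells co-stimulated with 50 nM rosiglitazone agonist during compound treatment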)
# Procedure, shortened: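 Read-out: CCF4 fluorescence (ex 405, em 460/530 nm) after 2 h at RT. Cells were HEK293 carrying a UAS-bla reporter and treated 16 h at 37 C with compound plus rosiglitazone (50 nM final). Normalized to rosiglitazone and DMSO.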
# [12] = qHTS assay for small molecule disruptors of the mitochondrial membrane potential - 1 hr assay (AID 651754; calls by dose curve; further: nearly all actives have a fitted effect of over 35% in size)
# Procedure, shortened: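 In this qHTS format, a 1 hr compound treatment of HepG2 cells precedes Mito-MPS staining, and membrane potential is judged from aggregate (red) against monomer (green) fluorescence intensity.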
# [13] = qHTS assay to identify small molecules that stimulate interleukin-8 (IL-8) secretion (AID 651758; active means well fitted activation curve with a large enough effect in the signal ratio; the % refers to the signal ratio; further: potency means the concentration at half of the fitted maximal effect)
# Procedure, shortened: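 Compounds are added to THP-1 cells (2000 per well) and left 16 hrs at 37 C. A labeled anti-IL-8 antibody pair is then added, and IL-8 secretion is measured by time-resolved FRET after 1-3 hrs at room temperature.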
# [14] = Cellular Toxicity (caspase-3) Renal Proximal Tubule (AID 667); settings: renal proximal tubule cells; at 91.7 µM (top of the series), primary cells freshly taken from rat, solvent-only wells 0%, staurosporine 100% unless noted;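 further: cells exposed to compound for 16 hours at 37 °C before detection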
# Procedure, shortened: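 Caspase 3/7 activation measured by luminescent aminoluciferin release in primary rat proximal tubule cells after 16 hr compound exposure at 37 °C. AC50 from Hill-fitted concentration-response, scaled between DMSO and 10 uM staurosporine.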
# [15] = Cell Viability - LYMP2-002 (AID 977)
# Procedure, shortened: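 Human lymphoblastoid cells, 2500/well, complete medium; 5 h 37 C settle; compound 24 h 37 C; CellTiter-Glo, 30 min RT; luminescence. Decrease in ATP = cytotoxicity; AC50 via Hill equation.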
# [16] = Cell Viability - LYMP2-024 (AID 988);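 further: cells exposed to compound for 24 hr at 37 °C; nearly all actives have a fitted effect of over 60% in size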
# Procedure, shortened: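 Cells at 2500 per well received compound for 24 hr after a 5 hr settling period. Viability was scored by CellTiter-Glo luminescence, with AC50 from Hill fits.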
# [17] = qHTS assay for small molecule activators of the human pregnane X receptor (PXR) signaling pathway (AID 720659; call rule not given here)
# [18] = Cell Viability - LYMP2-013 (AID 970); further: nearly all actives have a fitted effect of over 55% in size
# Procedure, shortened: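 In complete culture medium, human lymphoblastoid cells were dosed for 24 hr at 37 C, with tetraoctylammonium bromide (6.4pM to 92 uM) as positive control. Viability reflects luciferase-based ATP signal; AC50 derived from concentration-response curves.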
# Alpha-galactosidase A (Homo sapiens), sequence (P06280 whole entry, looked up): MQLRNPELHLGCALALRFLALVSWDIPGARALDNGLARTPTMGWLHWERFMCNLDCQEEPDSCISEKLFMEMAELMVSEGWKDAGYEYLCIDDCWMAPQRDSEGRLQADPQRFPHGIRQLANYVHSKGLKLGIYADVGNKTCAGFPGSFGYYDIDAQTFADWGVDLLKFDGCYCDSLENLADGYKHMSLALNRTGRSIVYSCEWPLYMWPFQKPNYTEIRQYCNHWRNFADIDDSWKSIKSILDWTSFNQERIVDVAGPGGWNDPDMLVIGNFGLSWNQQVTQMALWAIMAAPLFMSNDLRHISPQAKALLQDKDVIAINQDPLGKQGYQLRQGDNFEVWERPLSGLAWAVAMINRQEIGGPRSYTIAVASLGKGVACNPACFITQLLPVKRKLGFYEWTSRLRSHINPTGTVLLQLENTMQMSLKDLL
# Pyruvate kinase PKM (Homo sapiens), sequence (P14618 whole entry, looked up): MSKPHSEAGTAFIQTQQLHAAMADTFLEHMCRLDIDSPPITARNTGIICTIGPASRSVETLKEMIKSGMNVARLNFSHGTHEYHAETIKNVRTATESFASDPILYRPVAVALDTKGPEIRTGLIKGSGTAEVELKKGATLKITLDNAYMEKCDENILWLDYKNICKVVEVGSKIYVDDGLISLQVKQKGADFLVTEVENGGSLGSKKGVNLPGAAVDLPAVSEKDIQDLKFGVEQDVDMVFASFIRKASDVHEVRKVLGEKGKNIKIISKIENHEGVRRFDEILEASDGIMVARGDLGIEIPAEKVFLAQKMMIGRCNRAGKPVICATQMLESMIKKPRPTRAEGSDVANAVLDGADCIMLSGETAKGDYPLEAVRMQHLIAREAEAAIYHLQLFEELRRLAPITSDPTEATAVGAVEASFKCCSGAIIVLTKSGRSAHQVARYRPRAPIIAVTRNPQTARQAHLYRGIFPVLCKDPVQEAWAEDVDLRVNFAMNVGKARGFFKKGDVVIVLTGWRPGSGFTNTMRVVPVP
# DNA dC->dU-editing enzyme APOBEC-3G (Homo sapiens), sequence (Q9HC16 whole entry, looked up): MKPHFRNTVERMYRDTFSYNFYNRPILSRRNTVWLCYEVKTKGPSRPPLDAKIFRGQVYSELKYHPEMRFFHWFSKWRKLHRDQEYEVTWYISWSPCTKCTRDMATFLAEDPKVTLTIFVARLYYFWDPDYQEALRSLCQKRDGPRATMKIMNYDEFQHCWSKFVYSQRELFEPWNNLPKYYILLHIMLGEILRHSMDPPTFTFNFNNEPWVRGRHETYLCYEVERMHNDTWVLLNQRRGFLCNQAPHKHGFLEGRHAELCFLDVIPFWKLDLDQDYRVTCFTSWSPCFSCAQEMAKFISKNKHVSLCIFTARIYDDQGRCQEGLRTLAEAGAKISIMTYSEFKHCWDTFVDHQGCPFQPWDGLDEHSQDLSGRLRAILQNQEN
# Alpha-galactosidase (Coffea arabica), sequence (Q42656 whole entry, looked up): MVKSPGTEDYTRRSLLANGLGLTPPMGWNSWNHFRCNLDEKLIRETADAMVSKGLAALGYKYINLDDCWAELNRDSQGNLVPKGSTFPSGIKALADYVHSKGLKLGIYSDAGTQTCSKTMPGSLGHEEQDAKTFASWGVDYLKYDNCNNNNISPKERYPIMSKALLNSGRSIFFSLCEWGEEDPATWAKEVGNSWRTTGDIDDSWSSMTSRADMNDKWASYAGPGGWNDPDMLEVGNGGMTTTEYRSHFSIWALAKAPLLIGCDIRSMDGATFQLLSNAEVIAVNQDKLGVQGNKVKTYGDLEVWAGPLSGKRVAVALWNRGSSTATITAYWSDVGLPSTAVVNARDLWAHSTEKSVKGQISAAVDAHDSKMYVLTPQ
# Peroxisome proliferator-activated receptor gamma (Homo sapiens), sequence (P37231 whole entry, looked up): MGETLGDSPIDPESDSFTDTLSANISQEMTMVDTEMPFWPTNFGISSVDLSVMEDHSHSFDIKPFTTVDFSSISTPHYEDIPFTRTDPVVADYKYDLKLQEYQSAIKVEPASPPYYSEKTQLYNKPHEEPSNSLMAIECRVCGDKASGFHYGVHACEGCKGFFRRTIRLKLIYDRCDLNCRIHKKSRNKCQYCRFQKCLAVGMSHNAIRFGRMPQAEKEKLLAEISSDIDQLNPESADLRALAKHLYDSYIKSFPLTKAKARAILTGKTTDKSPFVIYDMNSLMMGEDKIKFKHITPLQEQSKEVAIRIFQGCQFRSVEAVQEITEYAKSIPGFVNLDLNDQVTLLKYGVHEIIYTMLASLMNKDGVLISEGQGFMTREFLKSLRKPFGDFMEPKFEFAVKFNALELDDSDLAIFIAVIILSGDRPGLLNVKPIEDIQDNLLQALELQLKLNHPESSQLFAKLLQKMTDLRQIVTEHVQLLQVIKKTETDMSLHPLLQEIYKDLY
# Rap guanine nucleotide exchange factor 3 (Homo sapiens), sequence (O95398 whole entry, looked up): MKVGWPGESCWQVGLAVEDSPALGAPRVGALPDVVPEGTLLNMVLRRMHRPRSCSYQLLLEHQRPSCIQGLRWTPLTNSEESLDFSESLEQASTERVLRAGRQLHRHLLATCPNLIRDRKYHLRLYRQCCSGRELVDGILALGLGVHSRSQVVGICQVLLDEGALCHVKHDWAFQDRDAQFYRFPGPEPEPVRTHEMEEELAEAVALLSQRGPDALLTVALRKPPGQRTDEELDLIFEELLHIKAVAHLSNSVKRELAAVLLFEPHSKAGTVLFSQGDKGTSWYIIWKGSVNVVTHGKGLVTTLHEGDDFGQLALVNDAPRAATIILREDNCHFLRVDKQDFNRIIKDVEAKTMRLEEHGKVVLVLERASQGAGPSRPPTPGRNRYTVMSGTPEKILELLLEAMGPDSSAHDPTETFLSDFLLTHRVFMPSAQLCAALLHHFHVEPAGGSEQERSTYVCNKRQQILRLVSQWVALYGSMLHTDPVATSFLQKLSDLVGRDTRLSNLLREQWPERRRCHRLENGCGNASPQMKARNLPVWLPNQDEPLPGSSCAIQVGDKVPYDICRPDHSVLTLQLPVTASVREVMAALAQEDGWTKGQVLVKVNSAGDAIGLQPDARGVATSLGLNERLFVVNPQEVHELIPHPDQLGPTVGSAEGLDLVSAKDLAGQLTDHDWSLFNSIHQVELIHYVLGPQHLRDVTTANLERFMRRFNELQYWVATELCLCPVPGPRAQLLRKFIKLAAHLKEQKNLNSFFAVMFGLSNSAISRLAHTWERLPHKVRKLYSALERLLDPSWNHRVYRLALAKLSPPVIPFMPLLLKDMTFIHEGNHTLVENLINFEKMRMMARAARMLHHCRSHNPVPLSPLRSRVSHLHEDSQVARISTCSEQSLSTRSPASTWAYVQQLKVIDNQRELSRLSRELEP
structure (smiles),measurement,setting,value
C[C@]12CC[C@H](O)CC1=CCC1C2CC[C@]2(C)C(=O)CC[C@@H]12 (some centres not stated),outcome,[1],inactive
O=C1c2ccccc2-c2cccc3cccc1c23,Potency,[2],inactive
CCCC[N+]1(C)C2CC(OC(=O)C(CO)c3ccccc3)CC1C1OC12 (configuration not stated),Potency,7G8,inactive
O=C(OC1CCN(CCCl)CC1)C(c1ccccc1)c1ccccc1,outcome,[3],inactive
same,outcome,[4],inactive
same,outcome,[5],inactive
same,outcome,[6],inactive
same,outcome,[7],inactive
same,Potency,[2],inactive
COc1cc2c(cc1-c1cc3cc4ccoc4cc3oc1=O)OCO2,Potency,[2],inactive
C[N+]1(C)C2CC(OC(=O)C(CO)c3ccccc3)CC1C1OC12 (configuration not stated),outcome,[8],inactive
CC(=O)OC1CC2C(C)(C)C(=O)C=C[C@]2(C)C2CC[C@]3(C)C(=CC(=O)OC3c3ccoc3)[C@]12C (some centres not stated),Potency,[2],inactive
Cc1nnc2ccc(-c3cccc(C(F)(F)F)c3)nn12,outcome,[1],inactive
C#CCN(C)C(C)Cc1ccccc1 (configuration not stated),outcome,[8],inactive
CCCN(C/C=C\I)[C@@H]1CCc2ccc(O)cc2C1,outcome,[1],inactive
CC1=NCCc2c1[nH]c1cc(O)ccc21,Potency,[2],63 µM (active) and 28.1 µM (active) and 48.4 µM (active)
O=C1C=CC(=O)c2c(O)cccc21,Potency,[2],inactive
ClC1=C(Cl)C2(Cl)C3C4C=CC(C4)C3C1(Cl)C2(Cl)Cl (configuration not stated),Potency,[9],39.8 µM (active)
same,outcome,[10],inactive
same,Potency,[11],inactive
same,Potency,[12],inactive
same,Potency,[13],42.2 µM (active)
c1ccc(N=Nc2ccccc2)cc1,caspase-3 activation,[14],1.95%
same,Potency,[9],inactive
same,Potency,[15],inactive
same,Potency,[16],inactive
same,Potency,[11],inactive
same,Potency,[12],inactive
same,outcome,[17],inactive
COc1cc(C=C(C#N)C#N)cc(O)c1O,outcome,[3],inactive
same,outcome,[4],inactive
same,outcome,[5],inactive
same,outcome,[6],inactive
same,outcome,[7],inactive
C=CCN1CC[C@@]2(C)c3cc(O)ccc3CC1[C@@H]2C,outcome,[8],inactive
CCNc1nc(Cl)nc(NC(C)C)n1,caspase-3 activation,[14],-3.87% [at 91.7 µM]
same,Potency,[18],inactive
same,Potency,[16],inactive
same,outcome,[10],inactive
same,Potency,[11],inactive
same,Potency,[13],inactive
CCCN1CCC[C@@H]2Cc3n[nH]cc3C[C@H]21,outcome,[8],inactive
C=CCc1ccc2c(c1)OCO2,caspase-3 activation,[14],-2.37% [at 91.7 µM]
same,Potency,[9],inactive
same,Potency,[18],inactive
same,Potency,[15],inactive
same,Potency,[13],inactive
same,outcome,[17],inactive
COC(=O)NC(=S)Nc1ccccc1NC(=S)NC(=O)OC,Potency,[9],inactive
same,Potency,[18],inactive
same,Potency,[16],inactive
same,Potency,[11],inactive
same,Potency,[12],inactive
CCN1C[C@]2(C)CC[C@H](O)[C@@]34[C@@H]5C[C@@H]6[C@@H](OC)C[C@@](O)(C5[C@H]6O)[C@@H](C[C@@H]23)[C@@H]14,outcome,[8],inactive
COc1ccc2c(c1O)-c1c(OC)c(OC)cc3c1[C@H](C2)N(C)CC3,outcome,[1],inactive
O=S1OCC2C(CO1)C1(Cl)C(Cl)=C(Cl)C2(Cl)C1(Cl)Cl (configuration not stated),Potency,[13],66.8 µM (active)
NCC#Cc1ccccc1,outcome,[3],inactive
same,outcome,[4],inactive
same,outcome,[5],inactive
same,outcome,[6],inactive
same,outcome,[7],inactive
O=C(O)COc1ccc(Cl)cc1Cl,Potency,[9],inactive
same,Potency,[18],inactive
same,Potency,[16],inactive
same,Potency,[12],inactive
same,outcome,[17],inactive
CCCN(CCC)C(=O)Cc1c(-c2ccc(Cl)cc2)nc2c(Cl)cc(Cl)cn12,outcome,[3],inactive
same,outcome,[4],inactive
same,outcome,[5],inactive
same,outcome,[6],inactive
same,outcome,[7],inactive
same,outcome,[8],inactive
C=CCc1ccc(OC)cc1,Potency,[9],inactive
same,Potency,[15],inactive
same,Potency,[16],inactive
same,outcome,[10],inactive
same,Potency,[11],inactive
same,outcome,[17],inactive
CCOCN(C(=O)CCl)c1c(C)cccc1CC,caspase-3 activation,[14],0.858%
same,Potency,[15],inactive
same,Potency,[12],inactive
same,Potency,[13],inactive
